From PubChem BioAssay
Results filed as inconclusive are left out. Calls of active or inactive are those of the source. Unless noted, the limit is not given here; nearly all actives have AC50 up to about 26 µM. Bridge positions count the residues as written; N and C are the ends. Square brackets hold non-standard residues; d marks the D form. Peptide text beside a SMILES is read from it. * marks the point of attachment. X2 = CCC(C)C(N)C1=NC(C(=O)*)CS1; dOrn = NCCC[C@@H](N)C(=O)O

How the values were obtained:
[1] = growth inhibition of DIPG glioma cells, dose response, cell-based, SU-DIPG-XIII, MIPE5.0, CellTiter-Glo, qHTS (AID 1347064; cut-off not given, nearly all actives have AC50 up to about 23 µM;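 as to AC50: cells exposed to compound for 48 hours before the viability read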); conditions: SU-DIPG-XIII viability, CellTiter-Glo ATP luminescence
[2] = JHH-DIPG-1 glioma cell viability, MIPE5.0 library, CellTiter-Glo luminescence, qHTS (AID 1347067); conditions: JHH-DIPG-1 glioma viability, CellTiter-Glo ATP luminescence;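 also: cells exposed to compound for 48 hours before readout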
[3] = SU-DIPG-XXV glioma cell viability, MIPE5.0 library, qHTS (AID 1347068; cut-off not given, nearly all actives have IC50 up to about 30 µM;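 as to IC50: cells exposed to compound for 48 hours before viability readout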)
[4] = viability loss in pontine glioma line – cell-based, SU-DIPG-XXV, MIPE5.0, CellTiter-Glo, qHTS, dose response (AID 1347065); conditions: CellTiter-Glo ATP luminescence;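 also: cells exposed to compound for 48 hours before ATP readout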
[5] = modifiers of HSF1 nuclear foci, imaging, Selleck Cancer Library (AID 1347162; in the data active = plate-normalised HSF1 focus index below about 0.46); conditions: human cells, at 10 µM; SSMD: measured here: HSF1 foci SSMD mean; cell count: measured here: cell number; plate-normalised HSF1 focus index: stronger effect = lower value
[6] = SU-DIPG-VI glioma cell viability, MIPE4.0 library, CellTiter-Glo luminescence, qHTS (AID 1347066; cut-off not given, nearly all actives have AC50 up to about 30 µM;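 also: cells exposed to compound for 48 hours before readout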); conditions: CellTiter-Glo ATP luminescence
[7] = hESC survival regulators, cell-based (AID 493140; call rule not given here;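 also: cells exposed to compounds for four days before counting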); conditions: human embryonic stem cell survival screen; stronger effect = higher value
[8] = liver-stage malaria parasite growth inhibition, primary screen, cell-based, HepG2, luciferase luminescence, HepG2 viability (AID 624349; in the data active = parasite load remaining mostly below about 12%, no sharp cut-off; inactive = mostly above about 10%;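 also: 100% = mean of DMSO negative control wells on the same plate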); conditions: P. berghei liver stage in HepG2, luciferase luminescence, concentration not given here; parasite load remaining: stronger effect = lower value; viability: measured here: HepG2 viability without parasites
[9] = sensitizers of A549 cells to miR-34 induction, primary screen, imaging, A549 dox-inducible miR-34, nuclei and caspase counts (AID 1347080;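 active = compounds whose cell count with miR-34 switched on is under 0.7 times the count with it off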); conditions: A549 miR-34 inducible, Hoechst nuclei count, 48 h
[10] = survival rescue of mitochondrial mutant cells in low glucose, primary screen, MELAS cybrids, Rieske KO mouse fibroblasts, CellTiter-Glo (AID 1508586;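 active = mean z-score across replicates of 1.96 or higher in either the MELAS or the Rieske mutant cell line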;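 also: z relative to plate mean and SD of compound and empty wells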)
[11] = stronger effect = lower value, cell number ratio, induced over uninduced
[12] = measured here: relative caspase fold change +Dox/-Dox
[13] = measured here: total cells with miR-34 induction, stronger effect = lower value
[14] = measured here: total cells without miR-34 induction
[15] = MELAS cybrid survival, CellTiter-Glo 48 h, stronger effect = higher value
[16] = Rieske KO mouse fibroblast survival, CellTiter-Glo 72 h

For Nc1ccn([C@@H]2C(F)=C(CO)[C@@H](O)[C@H]2O)c(=O)n1, the outcome [1] was “inactive”, the outcome [2] was “inactive” and the outcome [3] was “inactive”.

With O=C(/C=C/C#Cc1cccc(NS(=O)(=O)c2ccccc2)c1)NO the AC50 [1] was 1.29 µM (active), the AC50 [4] was 1.82 µM (active) and the AC50 [2] was 1.82 µM (active). The SSMD [5] was -2.13, the cell count [5] was 6610 and the plate-normalised HSF1 focus index [5] was 0.874 (inactive).

For Cc1c(-c2ccc(-c3ccccc3F)cc2)nc2ccc(F)cc2c1C(=O)O, the outcome [1] was “inactive” and the outcome [2] was “inactive”.

In the case of Nc1ncnc2c1nc(Cl)n2[C@@H]1O[C@H](CO)[C@@H](O)[C@H]1O, the AC50 [1] is reported as 16.6 µM (active), the AC50 [6] is reported as 23.5 µM (active) and the outcome [3] is reported as “inactive”.

For O=C(Nc1ccc(F)c(C(F)(F)F)c1)Nc1nnc(-c2ccncc2)s1, the outcome [1] was “inactive”, the outcome [6] was “inactive” and the outcome [2] was “inactive”. The outcome [3] was “inactive”.

With CC1(N)CCN(c2cccnc2NC(=O)c2nc(-c3ncccc3C(F)(F)F)cnc2N)CC1 the outcome [1] was “inactive” and the outcome [2] was “inactive”.

In the case of CCC(C)C(N)C1=NC(C(=O)N[C@@H](CC(C)C)C(=O)N[C@H](CCC(=O)O)C(=O)N[C@H](C(=O)N[C@H]2CCCCNC(=O)[C@H](CC(N)=O)NC(=O)[C@@H](CC(=O)O)NC(=O)[C@H](Cc3cnc[nH]3)NC(=O)[C@@H](Cc3ccccc3)NC(=O)[C@H]([C@@H](C)CC)NC(=O)[C@@H](CCCN)NC2=O)[C@@H](C)CC)CS1 (some centres not stated) (X2-L[dE]IK[dOrn]I[dF]H[dD]N; lactam 4-C), the survival [7] is reported as 9.33 (inactive), the parasite load remaining [8] is reported as 69.3% (inactive) and the viability [8] is reported as 103%. For the same compound, the outcome [1] was “inactive”, the outcome [4] was “inactive” and the outcome [2] was “inactive”. The outcome [3] was “inactive”, the fold change [9, 11] was 0.898 (inactive) and the fold change [9, 12] was 1.36. The cell count [9, 13] was 9810, the cell count [9, 14] was 10900 and the z-score [10, 15] was 0.499 (inactive). For the same compound, the z-score [10, 16] was -0.0886.

For Cc1cc(C)cc(Oc2ccc(CNC(=O)[C@H](C)N)cc2C)c1, the AC50 [1] was 26.3 µM (active), the AC50 [4] was 18.6 µM (active) and the outcome [3] was “inactive”.

In the case of NCc1ccc(OCCCc2sc(-c3ccc4c(c3)/C(=N/Nc3nc5ccccc5s3)CCC4)nc2C(=O)O)cc1, the outcome [1] is reported as “inactive”, the outcome [4] is reported as “inactive” and the outcome [3] is reported as “inactive”.

For O=C(NNc1ccccc1)c1ccncc1, the outcome [1] was “inactive”, the outcome [4] was “inactive” and the outcome [3] was “inactive”. For the same compound, the fold change [9, 11] was 0.922 (inactive), the fold change [9, 12] was 0.452 and the cell count [9, 13] was 7960. The cell count [9, 14] was 8630, the z-score [10, 15] was -0.433 (inactive) and the z-score [10, 16] was -1.65.

For CCN(CCCOc1ccc2c(Nc3cc(CC(=O)Nc4cccc(F)c4)[nH]n3)ncnc2c1)CCOP(=O)(O)O, the outcome [1] was “inactive”, the AC50 [4] was 1.18 µM (active) and the outcome [3] was “inactive”.

With Cc1cc(O[C@@H](CCC(F)(F)F)c2ccc(C(=O)NCCC(=O)O)cc2)cc(C)c1-c1ccc(C(C)(C)C)cc1 the AC50 [1] was 11.8 µM (active), the AC50 [4] was 9.34 µM (active) and the IC50 [3] was 8.33 µM (active).

For C=CCN(/C=C1\C(=O)O[C@@H](COC)[C@]2(C)C1=C(O)C(=O)C1=C2[C@@H](OC(C)=O)C[C@]2(C)C(=O)CC[C@H]12)CC=C, the AC50 [1] was 16.6 µM (active), the AC50 [4] was 9.34 µM (active) and the outcome [3] was “inactive”.
